Values without a mark were called inactive. The source made the active and inactive calls. How the calls were made is not given here.
Molecular target: Estrogen receptor (Homo sapiens) (UniProt P03372)
Test: ERalpha ligand binders by competition, primary screen, cell-based, Cos7 ERalpha-GFP, flow cytometry (AID 1211);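 further: 0% = DMSO vehicle wells and 100% = no E2-Alexa633 signal left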
Details: fluorescent ligand competition, at 10 µM, stronger effect = higher value

Sequence of Estrogen receptor (Homo sapiens) (P03372 whole entry, looked up): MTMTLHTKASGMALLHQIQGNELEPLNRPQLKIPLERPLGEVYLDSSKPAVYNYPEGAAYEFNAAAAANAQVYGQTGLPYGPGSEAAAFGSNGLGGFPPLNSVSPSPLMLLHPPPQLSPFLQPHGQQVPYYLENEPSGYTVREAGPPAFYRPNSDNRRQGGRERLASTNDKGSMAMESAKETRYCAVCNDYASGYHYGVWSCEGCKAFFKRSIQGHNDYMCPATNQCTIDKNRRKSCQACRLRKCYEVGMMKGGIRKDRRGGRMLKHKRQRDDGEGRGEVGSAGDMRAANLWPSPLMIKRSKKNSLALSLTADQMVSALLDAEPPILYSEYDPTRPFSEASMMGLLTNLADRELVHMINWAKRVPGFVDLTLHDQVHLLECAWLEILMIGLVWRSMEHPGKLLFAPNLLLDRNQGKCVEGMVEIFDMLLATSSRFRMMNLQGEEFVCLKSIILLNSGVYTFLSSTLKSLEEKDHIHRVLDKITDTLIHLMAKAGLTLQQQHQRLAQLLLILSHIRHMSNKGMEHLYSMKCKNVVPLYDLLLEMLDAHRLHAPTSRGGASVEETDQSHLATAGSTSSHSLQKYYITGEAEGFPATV

SMILES	inhibition of ligand binding
CCCCCCc1cc2c3c(c(=O)oc2cc1OCC(=O)O)CCCC3	1%
CCOc1cc2c(cc1OCC)C(C1CCCCC1)NCC2 (stereo not drawn)	1%
O=C1CC(c2ccncc2)c2cc3c(cc2N1)OCCO3 (stereo not drawn)	0%
Cn1cccc1/C=C1\SC(=O)N(c2ccc(O)cc2)C1=O	45%
Cc1cc(C)c2c(c1)NC(c1cc3c(cc1Br)OCO3)C1CC=CC21 (stereo not drawn)	79% (active)
COc1ccc(CNC(=O)COC(=O)c2cc(-c3ccco3)nc3ccccc23)cc1	20%
c1coc(C2Nc3ccccc3C3OCCC23)c1 (stereo not drawn)	41%
CC1(C)Cc2[nH]c3ccccc3c2C(C)(C)N1	6%
O=c1cc(-c2ccccc2Cl)oc2c(Br)ccc(O)c12	27%
CCCc1c(C(=O)OCC)[nH]c2c1C(=O)CC(c1ccccc1)C2 (stereo not drawn)	27%
CCOC(=O)COc1cc2oc(=O)c3c(c2cc1CC)CCCC3	0%
Cc1nc(-c2ccc(O)c(O)c2)cs1	17%
Nc1ccc(-c2nc3c(Cl)c(N)ccc3[nH]2)cc1	14%
O=C(O)c1ccc2c(c1)[C@@H]1C=CC[C@@H]1[C@H](c1ccccn1)N2	81% (active)
CC1(C)Cc2[nH]c(=O)c(C(=O)O)cc2CO1	2%
C=C1c2ccc(OC)cc2NC(=O)N1c1ccccc1	4%
COc1ccc(-c2nnc(SCC(=O)c3cc(C)n(Cc4cccs4)c3C)o2)cc1	35%
CC(=O)OC1CC2(C)C(=O)CCC2C2CCc3cc(O)ccc3C12 (stereo not drawn)	23%
O=C(O)c1ccc2c(c1)C1C=CCC1C(c1cc3c(cc1Br)OCO3)N2 (stereo not drawn)	79% (active)

SMILES	inhibition of ligand binding
CCCCc1cc2c(=O)c(-c3ccccn3)coc2cc1O	1%
CCOC(=O)c1ccc2c(c1)C1C=CCC1C(c1cccc([N+](=O)[O-])c1)N2 (stereo not drawn)	21%
Cc1ccc(-n2cc3c(c(C#N)c2=N)CC(C)(C)CC3=O)cc1	35%
CCCOc1cc(OCCC)c2c3c(c(=O)oc2c1)CCCC3	3%
Cc1ccc(OCc2ccoc2C(=O)O)cc1C	0%
Cc1ccc2c(c1)C1C=CCC1C(C(=O)O)N2 (stereo not drawn)	0%
COc1cccc(C2Nc3c(F)cc(Br)cc3C3C=CCC32)c1OC (stereo not drawn)	60%
O=c1oc2cc(O)ccc2c2c1CCC2	0%
Cc1ccc(NC(=O)CSc2nnnn2-c2ccc3c(c2)OCO3)cc1C	33%
N#Cc1ccc(-c2cccnc2)nc1SCC(=O)Nc1sc2c(c1C#N)CCC2	15%
COc1ccc(C(=O)N/N=C(\C)c2ccc3c(c2)C2C=CCC2C(c2ccccc2)N3)cc1 (stereo not drawn)	73% (active)
Oc1ccc(-c2[nH]nc(-c3ccccc3)c2-c2nc3ccccc3[nH]2)cc1	33%
CCCCCCc1cc2c3c(c(=O)oc2cc1OCC(=O)OC)CCC3	0%
O=C(O)c1ccc([N+](=O)[O-])c2c1NC(c1ccccc1)C1CC=CC21 (stereo not drawn)	100% (active)
COC(=O)c1ccc(C2Nc3ccc(/C(C)=N/NC(=O)C(OC)c4ccccc4)cc3C3C=CCC32)cc1 (stereo not drawn)	0%
COc1ccccc1C1Nc2c(C(=O)O)cccc2C2C3CCC(C3)C12 (stereo not drawn)	19%
COc1cc(C2CC(=O)Nc3c2ccc2ccccc32)cc(Cl)c1O (stereo not drawn)	0%
COc1cccc(-c2cc(C(=O)Nc3cc(C)nn3-c3ccccc3)no2)c1	30%
CSCCC(NC(=O)c1ccco1)C(=O)OCC(=O)Nc1sccc1C#N (stereo not drawn)	4%

Reference: PubChem BioAssay AID1211 (NMMLSC, 2008)
